Data from PubChem BioAssay.
Active and inactive are the calls of the source. Cut-off read from the data, not from the text of the source, unless noted: active = nuclear beta-catenin stimulation mostly above about 4.2% (no sharp cut-off); inactive = mostly below about 10%.

How the values were obtained:
[1] = Wnt pathway potentiators raising nuclear beta-catenin – imaging, WNT3A-conditioned medium, mouse C2C12, NPC library, primary screen (AID 1117326); settings: stronger effect = higher value; note: reference of the scale not given here
[2] = stimulators of insulin release from INS-1E, primary screen, cell-based, 5 mM glucose, NPC library (AID 1117329;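 active = compound raises insulin release from rat beta cells at 5 mM glucose, no numeric limit stated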; note: reference of the scale not given here); settings: rat INS-1E insulin secretion, at 10 µM, stronger effect = higher value
[3] = growth inhibition of GSK3B-pretreated HCT116 cells – cell-based, CellTiter-Glo, 0.2 to 20 µM (AID 1117336;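 active = compounds lowering colon cancer cell viability after pretreatment blocking the GSK3B kinase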); settings: HCT116 viability after GSK3B inhibitor, at 20 µM, stronger effect = higher value
[4] = inhibition of endothelial tube formation, primary screen, imaging, VEGF stimulated, CD31 staining, tube area, NPC library (AID 1117340;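 active = compound that reduces growth-factor-driven endothelial tube area in a mixed cell culture, no cutoff stated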); settings: VEGF-stimulated ADSC/ECFC co-culture, at 10 µM, stronger effect = higher value
[5] = GLP1 release stimulators, primary, NCI-H716, NPC library (AID 1117341;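 active = compound raises GLP1 secretion from the human gut endocrine cells, with no numeric limit stated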; note: reference of the scale not given here); settings: NCI-H716 cells, at 10 µM, stronger effect = higher value
[6] = HCT116 colon cancer cell growth inhibition, primary screen, CellTiter-Glo luminescence, NPC library (AID 1117342;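 active = compounds that lower survival of HCT116 colon cancer cells in the luminescence readout, no numeric limit stated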); settings: at 20 µM (top of the series)
[7] = reduced SW480 viability measured with CellTiter-Glo, NPC library, primary (AID 1117343;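 active = compounds that lower viability of the colon cancer cells in the luminescence readout, with no numeric limit stated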); settings: CellTiter-Glo luminescence; at 20 µM (top of the series)
[8] = NPC library primary testing for decreased DLD-1 cell viability via CellTiter-Glo (AID 1117346;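 active = compounds that lower survival of DLD-1 colon cancer cells in the luminescence readout, no cutoff given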); settings: DLD-1 viability, CellTiter-Glo luminescence; at 20 µM (top of the series)

| Structure (SMILES) | nuclear beta-catenin stimulation ([1]; at 10 µM) | nuclear beta-catenin stimulation ([1]; stimulation, at 2 µM) [%] | insulin secretion stimulation [2] | viability decrease [3] | tube area decrease [4] | GLP1 secretion stimulation [5] | inhibition of viability [6] | viability decrease (inhibition) [7] | viability decrease (inhibition) [8] |
| --- | --- | --- | --- | --- | --- | --- | --- | --- | --- |
| C[C@H](CN1CCCC1)C(=O)c1ccc(C(F)(F)F)cc1 | 5.1% (inactive) | -1.9 | 8.3% (inactive) | -5.5% (inactive) | -4% (inactive) | -0.4% (inactive) | 7.8% (inactive) | 73.8% (active) | 68.1% (active) |
| O=C1C(c2[nH]c3ccccc3c2O)=Nc2ccccc21 | -0.7% (inactive) | 1.4 | 1.2% (inactive) | 18.2% (inactive) | 27.2% (inactive) | 0.5% (inactive) | 16.9% (inactive) | 24.1% (inactive) | 0.2% (inactive) |
| O=C(O)c1ccc(OCCCOc2ccc(C(=O)O)cc2)cc1 | 1.9% (inactive) | 0.7 | 3.2% (inactive) | -0.8% (inactive) | -2.8% (inactive) | -1.8% (inactive) | -0.8% (inactive) | 5.3% (inactive) | -6.3% (inactive) |
| CC1(C)CO[C@@H](CC(=O)O)CN1 | -0.7% (inactive) | 0.1 | 0.5% (inactive) | -0.8% (inactive) | -11.6% (inactive) | -0.1% (inactive) | 7.17% (inactive) | -7% (inactive) | -1% (inactive) |
| CC(C)CCOC(=O)c1ccc(N(C)C)cc1 | 0% (inactive) | 0.7 | 0.4% (inactive) | -16.7% (inactive) | -11.5% (inactive) | 1.7% (inactive) | 19.9% (inactive) | -6.9% (inactive) | 10.3% (inactive) |
| COc1cccc(CCc2ccccc2OCC(CN(C)C)OC(=O)CCC(=O)O)c1 (stereo unspecified) | -0.6% (inactive) | 3.9 | 11.9% (inactive) | 53.9% (active) | 0.9% (active) | 8.6% (inactive) | 72.9% (active) | 87.5% (active) | 21.8% (inactive) |
| CCCCCCCCCCCCCCCCCCN(C)C | -0.6% (inactive) | -1.1 | 0.9% (inactive) | 1.2% (inactive) | -8% (inactive) | -0.1% (inactive) | 43.3% (inactive) | -27.7% (inactive) | -0.1% (inactive) |
| CN(C)CCCOC1(Cc2ccccc2)CCCCCC1 | 6% (inactive) | 5.8 | 4.2% (inactive) | -55.2% (inactive) | 17.7% (inactive) | 6.8% (inactive) | 7.6% (inactive) | 33.2% (inactive) | -33.1% (inactive) |
| [O-][n+]1ccccc1SSc1cccc[n+]1[O-] | 78.1% (active) | 34 | -0.2% (inactive) | 51% (active) | 103% (active) | 15.1% (inactive) | 51.9% (active) | -68.5% (inactive) | 1.15% (inactive) |
| NNC(=O)CP(=O)(c1ccccc1)c1ccccc1 | 1.5% (inactive) | 0.6 | -2% (inactive) | -2.45% (inactive) | 34.3% (inactive) | 1.1% (inactive) | -12.6% (inactive) | 10% (inactive) | 7.2% (inactive) |
| NCCC(=O)[N-][C@@H](Cc1cnc[nH]1)C(=O)O.[Zn] | -0.4% (inactive) | -0.2 | -0.8% (inactive) | -1.2% (inactive) | 9.1% (inactive) | 1.7% (inactive) | -12.4% (inactive) | -14.8% (inactive) | 5.9% (inactive) |
| Cc1cc(NS(=O)(=O)c2ccc(N)cc2)nc(C)n1 | 0.1% (inactive) | 0.7 | -1.1% (inactive) | 0.6% (inactive) | -1.9% (inactive) | -0.1% (inactive) | -10.6% (inactive) | 55% (active) | 29.8% (inactive) |
| CCCCC/C=C\C/C=C\CCCCCCCC(=O)NC(C)c1ccccc1 (stereo unspecified) | 0.2% (inactive) | 2.1 | 1% (inactive) | 23.3% (inactive) | -5.3% (inactive) | 0.2% (inactive) | 52% (active) | 13.5% (inactive) | 3.3% (inactive) |
| O=C(O)c1ccc(OCCN2CCCCC2)cc1 | -1% (inactive) | -0.1 | -2.35% (inactive) | 2.1% (inactive) | 4.5% (inactive) | 4% (inactive) | -8.6% (inactive) | -5.5% (inactive) | 0.5% (inactive) |
